These results are taken from the supplement of paper PMC10849652.

About 7,900 targets were measured; listed, in parts, are those with a hit and a random draw of the rest. About 0.6% of all pairs of compound and target were hits. Values without a mark were called inactive.

UniProt Q86TA1, sequence (Q86TA1 whole entry, looked up): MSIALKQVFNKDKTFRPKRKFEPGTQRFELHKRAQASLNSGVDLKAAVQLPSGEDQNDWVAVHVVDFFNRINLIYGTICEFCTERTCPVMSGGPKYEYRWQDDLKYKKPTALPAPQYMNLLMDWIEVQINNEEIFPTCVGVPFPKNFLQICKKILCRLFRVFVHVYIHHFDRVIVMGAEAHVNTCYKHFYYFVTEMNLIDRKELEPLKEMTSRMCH
UniProt Q9H6N6, sequence (Q9H6N6 whole entry, looked up): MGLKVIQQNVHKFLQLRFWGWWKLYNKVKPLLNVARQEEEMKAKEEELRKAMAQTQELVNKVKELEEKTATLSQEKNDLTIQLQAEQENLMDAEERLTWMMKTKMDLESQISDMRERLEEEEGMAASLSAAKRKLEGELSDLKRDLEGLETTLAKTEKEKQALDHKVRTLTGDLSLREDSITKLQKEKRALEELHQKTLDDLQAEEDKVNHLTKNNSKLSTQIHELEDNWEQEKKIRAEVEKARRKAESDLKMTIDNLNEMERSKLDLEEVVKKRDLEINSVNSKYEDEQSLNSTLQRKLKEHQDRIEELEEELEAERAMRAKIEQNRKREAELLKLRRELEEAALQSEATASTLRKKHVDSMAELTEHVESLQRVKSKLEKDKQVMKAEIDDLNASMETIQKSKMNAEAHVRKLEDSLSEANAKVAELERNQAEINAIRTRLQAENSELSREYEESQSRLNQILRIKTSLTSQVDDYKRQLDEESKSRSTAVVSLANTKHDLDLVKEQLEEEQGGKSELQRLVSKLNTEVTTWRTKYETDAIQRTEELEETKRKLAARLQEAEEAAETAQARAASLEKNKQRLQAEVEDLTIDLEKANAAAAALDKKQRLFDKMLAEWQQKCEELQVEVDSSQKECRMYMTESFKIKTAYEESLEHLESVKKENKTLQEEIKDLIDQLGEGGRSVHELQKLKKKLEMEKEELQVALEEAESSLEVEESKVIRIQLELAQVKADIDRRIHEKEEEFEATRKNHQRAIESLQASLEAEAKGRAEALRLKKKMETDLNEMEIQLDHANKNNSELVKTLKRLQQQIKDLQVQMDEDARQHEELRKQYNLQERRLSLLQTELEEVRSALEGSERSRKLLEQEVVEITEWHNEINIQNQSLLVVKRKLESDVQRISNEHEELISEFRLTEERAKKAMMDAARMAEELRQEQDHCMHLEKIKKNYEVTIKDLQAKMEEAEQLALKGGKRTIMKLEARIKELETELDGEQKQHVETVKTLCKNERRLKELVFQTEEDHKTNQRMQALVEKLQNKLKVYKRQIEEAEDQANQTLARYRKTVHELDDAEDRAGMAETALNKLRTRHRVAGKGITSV
UniProt Q6N063, sequence (Q6N063 whole entry, looked up): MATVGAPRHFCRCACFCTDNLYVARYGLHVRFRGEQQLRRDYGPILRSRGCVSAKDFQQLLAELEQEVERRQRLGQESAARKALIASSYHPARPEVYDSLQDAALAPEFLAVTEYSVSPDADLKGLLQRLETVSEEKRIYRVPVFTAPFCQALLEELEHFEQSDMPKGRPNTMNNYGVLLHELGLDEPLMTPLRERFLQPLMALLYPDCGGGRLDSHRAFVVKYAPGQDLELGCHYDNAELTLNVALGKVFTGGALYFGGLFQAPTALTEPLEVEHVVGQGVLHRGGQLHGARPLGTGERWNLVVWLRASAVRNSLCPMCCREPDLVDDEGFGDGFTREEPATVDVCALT
UniProt P03891, sequence (P03891 whole entry, looked up): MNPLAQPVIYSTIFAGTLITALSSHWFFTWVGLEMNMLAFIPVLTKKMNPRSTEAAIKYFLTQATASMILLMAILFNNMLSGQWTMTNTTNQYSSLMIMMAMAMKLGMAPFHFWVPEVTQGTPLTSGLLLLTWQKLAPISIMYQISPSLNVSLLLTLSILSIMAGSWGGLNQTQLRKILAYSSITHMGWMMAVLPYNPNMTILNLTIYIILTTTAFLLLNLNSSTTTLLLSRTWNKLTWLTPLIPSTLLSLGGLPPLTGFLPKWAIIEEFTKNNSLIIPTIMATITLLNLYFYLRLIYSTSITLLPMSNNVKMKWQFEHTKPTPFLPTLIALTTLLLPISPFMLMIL
UniProt P40261, sequence (P40261 whole entry, looked up): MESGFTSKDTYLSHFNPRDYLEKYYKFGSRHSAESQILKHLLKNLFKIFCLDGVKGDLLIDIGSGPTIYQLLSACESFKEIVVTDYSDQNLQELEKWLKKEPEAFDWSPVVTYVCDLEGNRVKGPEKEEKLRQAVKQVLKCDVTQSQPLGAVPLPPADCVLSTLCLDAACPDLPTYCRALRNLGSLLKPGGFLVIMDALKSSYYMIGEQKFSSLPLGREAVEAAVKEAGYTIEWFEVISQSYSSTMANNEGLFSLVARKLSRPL
UniProt P49321, sequence (P49321 whole entry, looked up): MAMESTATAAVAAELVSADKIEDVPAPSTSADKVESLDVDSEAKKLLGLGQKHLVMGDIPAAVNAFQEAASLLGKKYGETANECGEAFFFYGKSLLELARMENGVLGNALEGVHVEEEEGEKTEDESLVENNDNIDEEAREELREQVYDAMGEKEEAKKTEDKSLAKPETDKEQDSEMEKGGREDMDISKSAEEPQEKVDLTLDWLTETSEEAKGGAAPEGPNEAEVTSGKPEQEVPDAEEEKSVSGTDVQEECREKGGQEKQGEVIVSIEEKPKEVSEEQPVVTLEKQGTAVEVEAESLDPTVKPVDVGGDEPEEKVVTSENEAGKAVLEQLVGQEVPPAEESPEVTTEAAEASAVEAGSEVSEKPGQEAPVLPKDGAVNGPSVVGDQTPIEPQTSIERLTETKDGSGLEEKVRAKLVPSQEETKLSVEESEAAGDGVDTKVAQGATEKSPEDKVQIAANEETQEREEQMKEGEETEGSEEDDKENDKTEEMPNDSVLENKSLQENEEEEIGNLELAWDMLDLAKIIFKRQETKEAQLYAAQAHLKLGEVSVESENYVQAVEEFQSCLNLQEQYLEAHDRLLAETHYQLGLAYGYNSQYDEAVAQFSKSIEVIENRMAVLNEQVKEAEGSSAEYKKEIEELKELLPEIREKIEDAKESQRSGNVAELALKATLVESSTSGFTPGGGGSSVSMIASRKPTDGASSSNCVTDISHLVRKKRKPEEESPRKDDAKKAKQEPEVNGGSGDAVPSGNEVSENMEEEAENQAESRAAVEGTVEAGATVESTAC
UniProt Q9UHC9, sequence (Q9UHC9 whole entry, looked up): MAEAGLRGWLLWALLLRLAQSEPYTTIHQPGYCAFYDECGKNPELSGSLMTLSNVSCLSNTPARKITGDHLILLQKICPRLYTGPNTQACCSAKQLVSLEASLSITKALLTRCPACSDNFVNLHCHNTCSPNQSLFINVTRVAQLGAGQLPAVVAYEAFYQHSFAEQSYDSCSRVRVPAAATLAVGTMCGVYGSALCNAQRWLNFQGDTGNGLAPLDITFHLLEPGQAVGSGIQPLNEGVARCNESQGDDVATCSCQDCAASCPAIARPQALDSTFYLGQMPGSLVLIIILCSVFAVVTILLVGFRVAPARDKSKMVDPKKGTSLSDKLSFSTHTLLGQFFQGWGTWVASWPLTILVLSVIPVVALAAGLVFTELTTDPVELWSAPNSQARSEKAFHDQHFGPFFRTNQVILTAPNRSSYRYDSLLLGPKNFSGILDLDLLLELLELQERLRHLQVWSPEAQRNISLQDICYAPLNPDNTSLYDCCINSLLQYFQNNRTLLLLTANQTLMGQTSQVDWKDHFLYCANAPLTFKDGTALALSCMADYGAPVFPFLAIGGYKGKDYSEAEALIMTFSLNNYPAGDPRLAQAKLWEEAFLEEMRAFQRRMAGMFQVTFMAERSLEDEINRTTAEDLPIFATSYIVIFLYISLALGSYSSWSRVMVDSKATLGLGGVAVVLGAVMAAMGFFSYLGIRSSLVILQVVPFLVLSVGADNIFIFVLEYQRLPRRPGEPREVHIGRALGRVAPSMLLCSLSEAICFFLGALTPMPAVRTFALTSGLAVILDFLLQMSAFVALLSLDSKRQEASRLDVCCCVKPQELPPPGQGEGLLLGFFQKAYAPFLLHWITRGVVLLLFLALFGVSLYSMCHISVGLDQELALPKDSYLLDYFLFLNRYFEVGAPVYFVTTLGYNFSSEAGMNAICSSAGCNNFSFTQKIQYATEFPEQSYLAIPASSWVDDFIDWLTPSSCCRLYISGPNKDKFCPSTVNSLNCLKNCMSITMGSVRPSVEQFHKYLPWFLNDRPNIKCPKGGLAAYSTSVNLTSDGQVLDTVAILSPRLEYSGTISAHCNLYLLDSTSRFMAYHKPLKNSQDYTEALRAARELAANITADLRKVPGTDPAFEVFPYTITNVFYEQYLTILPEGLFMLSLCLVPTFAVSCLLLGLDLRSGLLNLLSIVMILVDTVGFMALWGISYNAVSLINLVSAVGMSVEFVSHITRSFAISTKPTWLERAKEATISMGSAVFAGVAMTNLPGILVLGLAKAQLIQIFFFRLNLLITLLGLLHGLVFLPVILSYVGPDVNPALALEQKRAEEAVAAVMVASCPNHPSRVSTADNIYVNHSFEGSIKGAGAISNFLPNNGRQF
UniProt B2RBV5, sequence (B2RBV5 whole entry, looked up): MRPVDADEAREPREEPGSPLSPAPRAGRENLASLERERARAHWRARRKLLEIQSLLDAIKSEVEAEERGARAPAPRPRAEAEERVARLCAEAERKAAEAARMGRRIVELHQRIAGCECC
UniProt Q9H3L0, sequence (Q9H3L0 whole entry, looked up): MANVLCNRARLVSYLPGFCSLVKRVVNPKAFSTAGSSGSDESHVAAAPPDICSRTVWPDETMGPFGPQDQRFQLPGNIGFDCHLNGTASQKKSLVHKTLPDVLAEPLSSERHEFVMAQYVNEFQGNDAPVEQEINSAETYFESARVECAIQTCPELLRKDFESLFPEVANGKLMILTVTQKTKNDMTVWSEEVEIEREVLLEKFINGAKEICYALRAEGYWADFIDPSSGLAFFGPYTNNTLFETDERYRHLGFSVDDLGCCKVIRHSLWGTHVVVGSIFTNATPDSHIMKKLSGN
UniProt O75438, sequence (O75438 whole entry, looked up): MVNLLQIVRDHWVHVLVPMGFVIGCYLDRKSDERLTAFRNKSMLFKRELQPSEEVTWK

Compound in this test: CCCc1cc(C)[nH]c(=O)c1CNC(=O)c1cc(-c2ccnc(N3CCN(C)CC3)c2)cc2c1cnn2C(C)C
Briefly: log2 fold change, soluble protein after heating vs DMSO (PISA); higher = thermal stabilisation; K562 cells, 10 uM, 30 min; active = over 0.2 and 3.5 SD of the protein, either way, in both replicates (recomputed). The gist of the method:
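K562 cells at 2×10^6 cells/mL were given 10 μM compound for 30 min. Aliquots then went through 3 min of heating across 48°C-58°C, were pooled, and were extracted in PBS with 0.5% NP-40 at 4°C, and the supernatant after 21,000xg for 90 min was quantified by TMTpro 16plex LC-MS/MS with channel sums equalised. Thermal stability relative to control samples, from duplicates, is given as log2 fold change.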
In the case of NPC1L1 (UniProt Q9UHC9), the log2 fold change is 0.012.

Take NKTR (UniProt P30414): the log2 fold change is -0.045.

Regarding OVCA2 (UniProt Q8WZ82), the log2 fold change is -0.305.

As for NOS1AP (UniProt O75052), the log2 fold change is 0.101.

NAGPA (UniProt Q9UK23): the log2 fold change was -0.066.

As for NIPSNAP2 (UniProt C9J7B1), the log2 fold change is -0.182.

Take NDUFB1 (UniProt O75438): the log2 fold change is 0.025.

Turning to NA (UniProt B2RBV5), the log2 fold change is 0.021.

In the case of OAF (UniProt Q86UD1), the log2 fold change is -0.346.

As for MITF (UniProt O75030), the log2 fold change was -0.281.

For NKAP (UniProt Q8N5F7), the log2 fold change was 0.15.

Regarding MORC2 (UniProt Q9Y6X9), the log2 fold change is 0.231.

For the target MOB3B (UniProt Q86TA1), the log2 fold change was 0.039.

As to NASP isoform 2 (UniProt P49321), the log2 fold change is 1.06.

For the target NNMT (UniProt P40261), the log2 fold change was -0.093.

For MT-ND2 (UniProt P03891), the log2 fold change is -0.123.

Turning to OSBPL2 (UniProt Q9H1P3), the log2 fold change is -0.264.

MLST8 (UniProt Q9BVC4): the log2 fold change is -0.035.

Regarding NUDT6 (UniProt P53370), the log2 fold change was -0.092.

Consider MYH16 (UniProt Q9H6N6), for which the log2 fold change was 0.12.

For the target MOB2 isoform 3 (UniProt Q70IA6), the log2 fold change is 0.163.

As for MLH1 (UniProt P40692), the log2 fold change was 0.584 (active).

Regarding OGFOD2 (UniProt Q6N063), the log2 fold change was 0.037.

Consider MMADHC (UniProt Q9H3L0), for which the log2 fold change was 0.108.
